# Assay outcomes from PubChem.
# D3 ag – D3 dopamine receptor (human) agonism | P35462 | D3R DiscoveRx beta-arrestin cells, luminescence, 90 min | max activation, % | 410,000 compounds, 0.58% hits | AID 652048; in the data active = max activation above about 30%; note: 0% is about no effect
# Target sequence (P35462 whole entry, looked up): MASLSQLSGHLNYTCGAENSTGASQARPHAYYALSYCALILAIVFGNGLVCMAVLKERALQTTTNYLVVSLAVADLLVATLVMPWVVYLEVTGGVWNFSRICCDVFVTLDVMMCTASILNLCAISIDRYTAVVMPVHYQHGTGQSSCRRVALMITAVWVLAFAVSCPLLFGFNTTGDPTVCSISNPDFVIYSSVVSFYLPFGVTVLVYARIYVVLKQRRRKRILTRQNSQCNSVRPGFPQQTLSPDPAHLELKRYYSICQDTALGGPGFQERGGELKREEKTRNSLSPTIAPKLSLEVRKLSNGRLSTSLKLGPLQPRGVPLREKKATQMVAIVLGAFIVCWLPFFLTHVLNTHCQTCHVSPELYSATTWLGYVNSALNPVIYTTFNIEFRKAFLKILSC
#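 Agonist-mode cell screen: cells plated at 1500/well and incubated overnight at 37 °C, then exposed to library compounds for 90 min at 37 °C. Detection reagent was added for 30–60 min at room temperature, and luminescence was read.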
# D3 antag – antagonists of human D3 dopamine receptor | P35462 | D3R cells, DiscoveRx beta-arrestin luminescence, antagonist mode; hits give low values | 360,000 compounds, 2.5% hits | AID 652054 | max response, negative = inhibition, %; in the data active = max response below about -50%; inconclusive = no clear call, values can overlap the other calls; note: % is set by controls: 0 for no effect and ±100 for the full control effect
#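 Cells plated overnight at 1500 cells/well, then exposed to library compounds with dopamine controls for 90 minutes at 37 degrees C. DiscoveRx reagent added for 30–60 minutes at room temperature; luminescence read, quantitative HTS format.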
# a7 integrin act – activates integrin-mediated alleviation for muscular dystrophy; alpha7betagal myoblasts, beta-gal FDG fluorescence, 48 h; Potency, µM (doses to about 38.3 µM), for the others: at the top dose activation, hits mostly activators; 350,000 compounds, 0.064% hits; AID 624291; active = well fitted activation curve with a large enough effect; inconclusive = small, poorly fitted or top-dose-only effect; inactive = no such curve, though single readings can be large or run the other way;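 note: potency is the fitted concentration of half-maximal effect; 100% = response of the positive control SU9516; nearly all actives have a fitted effect of over 60% in size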
#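 Alpha7betagal+/- myoblasts (passage 13) were plated 16-24 hr, then exposed to compounds (1:260 dilution of DMSO stock) for 48 hours at 37C. After MPER lysis, β-galactosidase reporter activity was read as FDG fluorescence (ex 480/em 540) after 30 minutes.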
# Active calls of the source: *; ? = inconclusive; / = no result given; + = active, no number. Only some compounds are listed: those with a hit (about 2.9% of all), similar ones and a draw of the others.
SMILES,D3 ag,D3 antag,a7 integrin act
CC1CCCN(CCC(=O)c2ccc(Br)cc2)C1 (centres undefined),-15,-1,-1%
Cc1ccc(COC[C@H](CC(C)C)N2CCN(C(=O)c3cccc(C(F)(F)F)c3)CCC2=O)cc1,7,0,/
CCOc1ccccc1NC(=O)c1cccc2c1C(=O)N(C1CCCCC1)C2,3,7,3.2µM*
COc1ccc(NC(=O)c2cc(C)cc(C)c2)cc1[N+](=O)[O-],3,-10,-13%
CCC(CO)Oc1cc(NCc2ccccc2O)c2ncn(C(C)C)c2c1 (centres undefined),50*,183,-16%
O=C(Cn1cc2c(n1)CCCCC2)NCc1cccs1,3,-13,13%
CC(C)c1ccc(-c2c(C#N)c(N)nc(SCC(=O)N3CCCCCC3)c2C#N)cc1,0,12,-4%
S=c1[nH]nc(-c2cccnc2)n1/N=C/c1ccccc1,5,-25,10%
CCCCC(=O)Nc1nnc(S(=O)(=O)N(C)Cc2ccccc2)s1,5,/,/
O=c1c2cc(N3CCOCC3)ccc2[nH]c(=S)n1CCCN1CCCCC1,-3,0,-10%
N=C(N)Cc1ccccc1Sc1ccccc1,1,3,-44%
CCCCn1c(N)c(N(CC(C)C)C(=O)CN(C)Cc2cccc(OC)c2)c(=O)[nH]c1=O,-5,13,-18%
O=C(/C=C/c1ccccc1)NC(=S)NNC(=O)Cc1cccs1,-5,-72*,-28%
O=c1cc(-c2ccccc2Cl)oc2cc(O)cc(O)c12,1,-11,-8%
CCc1ccc(-n2c(C)cc(/C=N/NC(=O)c3ccncc3)c2C)cc1,5,2,-41%
O=C(CN1CCN(c2ncc(C(F)(F)F)cc2Cl)CC1)N1CCN(c2ncc(C(F)(F)F)cc2Cl)CC1,0,-61*,-7%
O=c1[nH]c(CN2CCN(c3ccccc3O)CC2)nc2scc(-c3ccccc3Cl)c12,13,-1,-36%
COc1ccc(-c2n[nH]c(=S)n2C2CCCCC2)cc1,1,-26,-17%
COc1ccc(NC(=O)C(c2ccccc2)N(C)C(=O)/C=C\c2ccc3c(c2)OCO3)cc1 (centres undefined),-19,/,/
S=c1[nH]nc(-c2cccnc2)n1/N=C/c1cccs1,3,-111*,9%
O=C1CSc2ccc(C(=O)N3CCCCC3)cc2N1,-3,-3,5%
Clc1ccc2c(c1)C(N1CCNCC1)Cc1ccccc1S2 (centres undefined),-26,-56*,-64%
S=c1[nH]nc(-c2ccncc2)n1Cc1ccccc1,-9,-14,11%
CCCCNC(=O)C(CC)Sc1nnc(-c2cccc(F)c2)c(-c2cccc(F)c2)n1 (centres undefined),4,/,/
COc1ccc(N(CC(=O)Nc2cccc(C(F)(F)F)c2)S(=O)(=O)c2c(C)[nH]c(=O)[nH]c2=O)cc1,2,-1,?
SMILES,D3 ag,D3 antag,a7 integrin act
NC(=O)C(=O)N/N=C/c1c2ccccc2cc2ccccc12,6,-9,-15%
Cc1cc(C)c(C)c(OCC(O)CN2CCN(c3ccccn3)CC2)c1 (centres undefined),63*,-20,0%
O=[N+]([O-])c1cc2c(cc1/C=N/n1c(-c3ccccc3)n[nH]c1=S)OCO2,-5,?,-7%
Cc1cc(NC(=O)C2CCCC2)n(-c2nc3ccccc3[nH]2)n1,34*,?,-11%
Cc1ccc(C)c(NC(=O)C(OC(=O)c2cnc(C)cn2)c2ccccc2)c1 (centres undefined),9,0,-8%
CCc1ccc(NC(=O)c2ccccc2SC)cc1,30*,-13,-7%
COc1ccc(C(=O)c2sc3nc(C)cc(-c4cccs4)c3c2N)cc1OC,52*,11,-34%
O=C(C1CCCN(S(=O)(=O)c2ccc(Br)s2)C1)N1CCCCCC1 (centres undefined),-5,0,0%
O=C1CC(c2ccccc2)CC(=O)N1c1ccc(C(F)(F)F)cc1,4,19,22%
S=c1[nH]nc(-c2ccncc2)n1/N=C/C=C/c1ccco1,8,-19,20%
COc1ccccc1OCCCSc1nc(-c2ccc(C(C)(C)C)cc2)nc2cc(=O)[nH]n12,31*,/,/
O=C(NCCCCCCOC1=NS(=O)(=O)c2ccccc21)C(=O)Nc1ccccc1,17,17,44%
CN(C)c1ccc(/C=C2\Oc3ccc(C#Cc4cccc(N)c4)cc3C2=O)cc1,56*,44,-10%
O=C(CNC(=O)c1ccccc1F)N/N=C/c1cc(Br)ccc1OCc1ccccc1,-7,-7,0%
Cc1ccc(NC(=O)NCCN2CCCCC2)cc1,-22,-17,-1%
CCCNC(=O)Cn1cnc2sc(C(=O)NCCCN3CCOCC3)c(C)c2c1=O,5,-1,0%
CC(C)(C)NC(=O)CN1CCC(O)(c2ccccc2)CC1,-17,+,3%
COc1ccccc1OCCCCCCN1CCOCC1,-14,-20,15%
COc1ccccc1C(C)NCC(=O)Nc1c(F)cccc1F (centres undefined),-28,-56*,10%
